According to PubChem BioAssay (Tox21):
Results filed as inconclusive are left out. Entries that show only a call come without a potency. Active and inactive are the calls of the source. Unless noted, the call rests on the fitted dose curve; in most records, active means well fitted cell-killing curve with a large enough effect in the repeat runs (not every such curve was filed as active); inconclusive means weak or mixed curves, or effect the other way; inactive means no such curve, though single readings can be large or run the other way.

Target: Bile acid receptor (Homo sapiens) (UniProt Q96RI1)
Assay: qHTS assay to identify small molecule antagonists of the farnesoid-X-receptor (FXR) signaling pathway (AID 743217; active means well fitted inhibition curve with a large enough effect in the signal ratio in the repeat runs, not every such curve was filed as active; the % refers to the signal ratio)
Details: HEK293T FXR-UAS-bla, beta-lactamase ratio, CDCA-stimulated, 16 h; series mostly up to 62.6 µM
Summary of the method: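 FRET fluorescence after 2 h room-temperature LiveBLAzer loading gives the readout. Prior step: FXR-bla HEK 293T cells, seeded and incubated 5 h, received test compounds plus 50 uM final CDCA for 16 h at 37 °C.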

Chain of Bile acid receptor (Homo sapiens) (Q96RI1 whole entry, looked up): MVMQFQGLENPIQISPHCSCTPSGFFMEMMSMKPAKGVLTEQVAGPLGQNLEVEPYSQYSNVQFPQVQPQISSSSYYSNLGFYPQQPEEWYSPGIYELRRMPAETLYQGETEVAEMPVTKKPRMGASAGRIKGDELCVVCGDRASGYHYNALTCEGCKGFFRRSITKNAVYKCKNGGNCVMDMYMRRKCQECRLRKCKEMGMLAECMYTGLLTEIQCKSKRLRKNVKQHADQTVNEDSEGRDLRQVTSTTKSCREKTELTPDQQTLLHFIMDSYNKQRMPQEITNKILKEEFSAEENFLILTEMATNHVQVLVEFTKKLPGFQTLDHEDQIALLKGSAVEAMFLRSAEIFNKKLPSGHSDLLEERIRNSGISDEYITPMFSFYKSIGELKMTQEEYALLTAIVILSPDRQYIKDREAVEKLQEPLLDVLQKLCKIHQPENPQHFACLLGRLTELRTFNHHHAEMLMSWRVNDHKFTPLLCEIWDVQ

SMILES | outcome
Cc1ncsc1CCO | inactive
CCCCCCc1ccc(N)cc1 | inactive
N=C(N=C(N)N)N1CCOCC1 | inactive
C[C@@H](C1=C(CCN(C)C)Cc2ccccc21)c1ccccn1 | inactive
CCN(CC)CCOC(=O)C1(c2ccccc2)CCCC1 | inactive
CCCCCCCCCCCCCCCBr | inactive
O=C1c2cccc(O)c2C(=O)c2c(O)cc(CO)cc21 | inactive
CN(C)CC/C=C1\c2ccccc2COc2ccccc21 | inactive
C=CC(C)(CCC=C(C)C)OC(=O)c1ccccc1 (stereo not drawn) | inactive
CC(C)(C)C1CCCCC1O (stereo not drawn) | inactive
Cc1ccc(C(=O)C(C)CN2CCCCC2)cc1 (stereo not drawn) | inactive
O=C(C(=O)c1ccc(Br)cc1)c1ccc(Br)cc1 | inactive
OCC1CC2CC1C1CCC(CO)C21 (stereo not drawn) | inactive

System: not listed separately
Assay: qHTS assay to identify small molecule agonists of the farnesoid-X-receptor (FXR) signaling pathway - cell viability counter screen (AID 743218; active means well fitted cell-killing curve with a large enough effect in the repeat runs; further: nearly all actives have a fitted effect of over 45% in size; further: potency means the concentration at half of the fitted maximal effect)
Details: FXR-bla HEK293T viability, CellTiter-Glo luminescence, 16 h; series mostly up to 62.6 µM
Summary of the method: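 Readout: CellTiter-Glo luminescence, 30 min RT, multiplexed after the FXR-bla FRET reading. HEK 293T FXR-UAS-bla cells received compound 5 h post-plating and were incubated 16 h at 37 C.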

SMILES | Potency
CC(=O)c1c(C)c([N+](=O)[O-])c(C(C)(C)C)c([N+](=O)[O-])c1C | inactive
CC(C)NCC(O)c1cc(O)cc(O)c1 (stereo not drawn) | inactive
Cc1ncsc1CCO | inactive
Cc1cccc(C(C)(C)C)c1O | inactive
O=C(O)c1cccc(N(Cc2cccnc2)c2ccc(OC(F)F)c(OC(F)F)c2)c1 | inactive
O=C(Cl)c1ccc([N+](=O)[O-])cc1 | inactive
NC(N)=NN=C(/C=C/c1ccc([N+](=O)[O-])o1)/C=C/c1ccc([N+](=O)[O-])o1 | 10.6 µM (active)
CN(C)C/C=C(/c1ccc(Br)cc1)c1cccnc1 | inactive
CC(C)(C)c1ccc(S)cc1 | inactive
COc1ccc([C@@H]2Sc3ccccc3N(CCN(C)C)C(=O)[C@@H]2OC(C)=O)cc1 | inactive
CCCCCCCCCC=O | inactive
CCOc1cc(OCC)c(C(=O)CCC(=O)O)cc1OCC | inactive
Oc1ccc(O)c2c(O)cccc12 | inactive
SC1CCCC1 | inactive
CCN(CC)CCOC(=O)C1(c2ccccc2)CCCC1 | inactive
CC(C(=O)O)c1ccc(-c2ccccc2)c(F)c1 (stereo not drawn) | inactive
CCCCCCCCCCCCCCCBr | inactive
O=C1c2cccc(O)c2C(=O)c2c(O)cc(CO)cc21 | inactive
NCc1ccccc1 | inactive
C1=Cc2ccccc2C1 | inactive
C=CC(C)(CCC=C(C)C)OC(=O)c1ccccc1 (stereo not drawn) | inactive
CCN(CC)CCNC(C(=O)OCCC(C)C)c1ccccc1 (stereo not drawn) | inactive
CC(C)(C)C1CCCCC1O (stereo not drawn) | inactive
Cc1ccc(C(=O)C(C)CN2CCCCC2)cc1 (stereo not drawn) | inactive
c1ccc(OCc2ccc(CCCN3CCOCC3)cc2)cc1 | inactive
O=C(C(=O)c1ccc(Br)cc1)c1ccc(Br)cc1 | inactive

Target: Bile acid receptor (Homo sapiens) (UniProt Q96RI1)
Assay: qHTS assay to identify small molecule agonists of the farnesoid-X-receptor (FXR) signaling pathway (AID 743220; active means well fitted activation curve with a large enough effect in the signal ratio in the repeat runs, not every such curve was filed as active; the % refers to the signal ratio)
Details: HEK293T FXR-UAS-bla, beta-lactamase FRET ratio, 16 h; series mostly up to 62.6 µM
Summary of the method: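 FXR-UAS-bla HEK 293T cells carrying a UAS-driven beta-lactamase reporter were plated for 5 h at 37C/5% CO2, then exposed to DMSO-dissolved Tox21 10K compounds for 16 h at 37C. A LiveBLAzer B/G FRET substrate was loaded for 2 h at room temperature before fluorescence reading.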

SMILES | outcome
CC(=O)c1c(C)c([N+](=O)[O-])c(C(C)(C)C)c([N+](=O)[O-])c1C | inactive
Cc1ncsc1CCO | inactive
N=C(N=C(N)N)N1CCOCC1 | inactive
C[C@@H](C1=C(CCN(C)C)Cc2ccccc21)c1ccccn1 | inactive
CCN(CC)CCOC(=O)C1(c2ccccc2)CCCC1 | inactive
CCCCCCCCCCCCCCCBr | inactive
O=C1c2cccc(O)c2C(=O)c2c(O)cc(CO)cc21 | inactive
CN(C)CC/C=C1\c2ccccc2COc2ccccc21 | inactive
C=CC(C)(CCC=C(C)C)OC(=O)c1ccccc1 (stereo not drawn) | inactive
CC(C)(C)C1CCCCC1O (stereo not drawn) | inactive
Cc1ccc(C(=O)C(C)CN2CCCCC2)cc1 (stereo not drawn) | inactive
O=C(C(=O)c1ccc(Br)cc1)c1ccc(Br)cc1 | inactive
OCC1CC2CC1C1CCC(CO)C21 (stereo not drawn) | inactive

System: not listed separately
Assay: qHTS assay to identify small molecule antagonists of the farnesoid-X-receptor (FXR) signaling pathway - cell viability counter screen (AID 743221); further: nearly all actives have a fitted effect of over 50% in size; further: potency means the concentration at half of the fitted maximal effect
Details: FXR-bla HEK293T viability, CellTiter-Glo luminescence, 16 h; series mostly up to 62.6 µM
Summary of the method: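 Multiplexed counter screen: viability of FXR-bla HEK 293T cells under agonist stimulation by chenodeoxycholic acid (50 uM, final) and test compound for 16 h at 37 C, measured by CellTiter-Glo luminescence in the reporter wells.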

SMILES | Potency
O=C(/C=C/c1ccc(O)c(O)c1)O[C@@H]1C[C@](O)(C(=O)O)C[C@@H](O)[C@H]1O | inactive
CCOC(=O)[C@H](CCc1ccccc1)N[C@H]1CCc2ccccc2N(CC(=O)O)C1=O | 29.8 µM (active)
O=C(O)Cc1cc(I)c(Oc2ccc(O)c(I)c2)c(I)c1 | 54.9 µM (active)
CC(=O)c1c(C)c([N+](=O)[O-])c(C(C)(C)C)c([N+](=O)[O-])c1C | inactive
CC(C)NCC(O)c1cc(O)cc(O)c1 (stereo not drawn) | inactive
Cc1ncsc1CCO | inactive
Cc1cccc(C(C)(C)C)c1O | inactive
O=C(O)c1cccc(N(Cc2cccnc2)c2ccc(OC(F)F)c(OC(F)F)c2)c1 | inactive
O=C(Cl)c1ccc([N+](=O)[O-])cc1 | inactive
NC(N)=NN=C(/C=C/c1ccc([N+](=O)[O-])o1)/C=C/c1ccc([N+](=O)[O-])o1 | 23.7 µM (active)
CCCCCCc1ccc(N)cc1 | inactive
CN(C)C/C=C(/c1ccc(Br)cc1)c1cccnc1 | inactive
CC(C)(C)c1ccc(S)cc1 | inactive
CCCCCCCCCC=O | inactive
N=C(N=C(N)N)N1CCOCC1 | inactive
CCOc1cc(OCC)c(C(=O)CCC(=O)O)cc1OCC | inactive

SMILES | Potency
Oc1ccc(O)c2c(O)cccc12 | inactive
CCOc1nc2cccc(C(=O)O)c2n1Cc1ccc(-c2ccccc2-c2nn[nH]n2)cc1 | inactive
C[C@@H](C1=C(CCN(C)C)Cc2ccccc21)c1ccccn1 | inactive
SC1CCCC1 | inactive
CCN(CC)CCOC(=O)C1(c2ccccc2)CCCC1 | inactive
CC(C(=O)O)c1ccc(-c2ccccc2)c(F)c1 (stereo not drawn) | inactive
CCCCCCCCCCCCC(=O)O | inactive
CCCCCCCCCCCCCCCBr | inactive
O=C1c2cccc(O)c2C(=O)c2c(O)cc(CO)cc21 | inactive
C1=Cc2ccccc2C1 | inactive
CN(C)CC/C=C1\c2ccccc2COc2ccccc21 | inactive
C=CC(C)(CCC=C(C)C)OC(=O)c1ccccc1 (stereo not drawn) | inactive
c1ccc(OCc2ccc(CCCN3CCOCC3)cc2)cc1 | inactive
OCC1CC2CC1C1CCC(CO)C21 (stereo not drawn) | 24.5 µM (active)
C=CC(=O)OCC(C)OCC(C)OCC(C)OC(=O)C=C (stereo not drawn) | inactive
